# The panel holds about 79,000 compounds, 15% with a hit somewhere; the sample as a whole holds those more often. Values without a mark were called inactive. Activity calls are given as the source filed them. Rule as the data show it: active = growth inhibition above about 70%; inactive = the rest.
# Columns and labels:
# [1] = NCI Yeast Anticancer Drug Screen. Data for the rad50 strain (AID 155);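 also: 0% = growth of vehicle-only cultures of the same strain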; conditions: S. cerevisiae rad50 strain growth inhibition, hits give high values
# Procedure, shortened: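 Vehicle-treated cultures provide the reference for the growth inhibition reported for compound-exposed, repair-deficient yeast.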
# [2] = NCI Yeast Anticancer Drug Screen. Data for the mec2-1 strain (AID 157); conditions: S. cerevisiae mec2-1 strain, hits give high values
# Procedure, shortened: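 Cells of the genetically defined mec2-1 yeast strain are incubated with test compound. Inhibition of growth is calculated against vehicle-treated controls.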
# [3] = NCI Yeast Anticancer Drug Screen. Data for the sgs1 mgt1 strain (AID 161);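 also: 0% = growth of cultures given vehicle only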; conditions: S. cerevisiae sgs1 mgt1 strain, hits give high values
# Procedure, shortened: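 Mutant yeast exposed to compound; growth scored against vehicle-only wells.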
# [4] = NCI Yeast Anticancer Drug Screen. Data for the cln2 rad14 strain (AID 165);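 also: 0% = growth equal to vehicle treated cultures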; conditions: S. cerevisiae cln2 rad14 strain, hits give high values
# Procedure, shortened: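 The screen exposed genetically defined yeast (cln2 rad14) to test compounds and scored growth inhibition relative to vehicle-treated controls.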
# [5] = NCI Yeast Anticancer Drug Screen. Data for the bub3 strain (AID 167); conditions: S. cerevisiae bub3 mutant strain, hits give high values
# Procedure, shortened: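 Mutant yeast screening strain plus compound; vehicle-treated cultures serve as the 0% inhibition reference.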
# [6] = NCI Yeast Anticancer Drug Screen. Data for the mlh1 rad18 strain (AID 175); conditions: S. cerevisiae mlh1 rad18 strain growth inhibition, hits give high values
# Procedure, shortened: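 Compound-treated yeast growth, normalised to vehicle controls. Strain bears defined DNA repair mutations.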
# [7] = at 5.0 µM (retest, dose inferred, filed as 0.5)
# [8] = at 50.0 µM (retest, dose inferred, filed as 5.0)
SMILES,"growth inhibition [1, 7]","growth inhibition [1, 8]",growth inhibition ([1]; at 50.0 µM),"growth inhibition [2, 7]","growth inhibition [2, 8]",growth inhibition ([2]; at 50.0 µM),"growth inhibition [3, 7]","growth inhibition [3, 8]",growth inhibition ([3]; at 50.0 µM),"growth inhibition [4, 7]","growth inhibition [4, 8]",growth inhibition ([4]; at 50.0 µM),"growth inhibition [5, 7]","growth inhibition [5, 8]",growth inhibition ([5]; at 50.0 µM),"growth inhibition [6, 7]","growth inhibition [6, 8]",growth inhibition ([6]; at 50.0 µM)
CSc1ncnc2ncn(C3OC(CO)C(O)C3O)c12 (configuration not stated),-16%,-1%,9.65%,-15%,-2%,3.55%,-11%,2%,15.2%,2%,-3%,53%,-10%,-14%,-0.75%,-7%,-21%,12.5%
CCC(CCCN(CC)CCc1ccccc1)OC(=O)c1cc(OC)c(OC)c(OC)c1 (configuration not stated),5%,17%,22.4%,-10%,6%,27.2%,-1%,30%,37.8%,2%,0%,35.6%,4%,18%,4%,5%,10%,54.5%
Cn1cc(NC(=O)c2cc(NC(=O)CCCCCCCC(=O)Nc3cc(C(=O)Nc4cc(C(=O)NCCC(=N)N)n(C)c4)n(C)c3)cn2C)cc1C(=O)NCCC(=N)N,82% (active),96% (active),86.8% (active),84% (active),98% (active),89.8% (active),73% (active),98% (active),90.2% (active),28%,91% (active),82% (active),88% (active),98% (active),88.2% (active),85% (active),98% (active),88.8% (active)
CC(C)C(OC(=O)c1ccc(NCc2cc(O)ccc2O)cc1)C(C)C,21%,97% (active),89.5% (active),23%,99% (active),92% (active),35%,99% (active),90.6% (active),21%,99% (active),88% (active),29%,99% (active),89.8% (active),27%,99% (active),86% (active)
O=C1C=CC(=O)c2c(O)c(N3CCC[C@H]3CO)c(Cl)c(O)c21,20%,90% (active),61.2%,14%,90% (active),78.9% (active),19%,95% (active),23.9%,13%,51%,20%,25%,97% (active),34.5%,31%,90% (active),41.6%
O=[N+]([O-])c1ccc(N=Nc2ccc(O)cc2O)cc1,48%,97% (active),98.5% (active),24%,98% (active),98.9% (active),36%,98% (active),98.3% (active),-1%,97% (active),90.4% (active),45%,97% (active),98.9% (active),28%,97% (active),97.7% (active)
COc1cccc(C(=O)C(CN(C)C)CN(C)C)c1,22%,70% (active),12.2%,26%,69%,30.2%,24%,88% (active),61%,24%,79% (active),33%,24%,85% (active),71.2% (active),30%,93% (active),3%
COC(=O)[C@H]1O[C@H]1c1ccncc1,0%,-5%,18.2%,3%,-2%,1.65%,5%,-2%,18.2%,-1%,-17%,53.8%,3%,-2%,6.2%,0%,-13%,8.2%
Cc1nc(Nc2c(C)cccc2C)c2c(C)c[nH]c2n1,-2%,2%,86.8% (active),-5%,3%,69.1%,0%,1%,85.2% (active),-1%,-1%,27.2%,-4%,-2%,75.5% (active),-2%,-5%,90.3% (active)
